Measured values as given in the antibiotic and cytotoxicity screens of Wong et al. (2023).
Screen size: about 39,000 compounds; about 500 (1.3%) were called active. What follows is part of a selection rich in actives, with near analogues and random picks from the rest.

Test system: S. aureus RN4220
Experiment: growth inhibition call (relative growth <= 0.2)
Conditions: 50 µM

Question: How did the growth inhibition call turn out when `CO[C@@H]1CN(C)C(=O)c2cc(NC(=O)CC(F)(F)F)ccc2OC[C@H](C)N(C(=O)C2CCOCC2)C[C@@H]1C` was run?
Answer: inactive

Question: With `Cn1sc(=O)n(Cc2ccccc2)c1=O` as the molecule, how does the growth inhibition call read?
Answer: active

Question: How did the growth inhibition call turn out when `COc1cc(C)c(C=CC=CC=CC=CC(=O)O)c(C)c1C` was run?
Answer: inactive

Question: Which growth inhibition call does the source give for `CC(C)(Sc1cc(C(C)(C)C)c(O)c(C(C)(C)C)c1)Sc1cc(C(C)(C)C)c(O)c(C(C)(C)C)c1` here?
Answer: inactive

Question: How did the growth inhibition call turn out when `Cc1c(-c2c(-c3ccc(F)o3)sc3ncnc(O[C@H](Cc4ccccc4OCc4ccnn4CC(F)(F)F)C(=O)O)c23)ccc(OCCN2CCN(C)CC2)c1Cl` was run?
Answer: active

Question: For `C[C@@H]1CN([C@@H](C)CO)C(=O)c2cc(NC(=O)Nc3ccc(C(F)(F)F)cc3)ccc2O[C@@H]1CN(C)Cc1ccc2c(c1)OCO2`, which growth inhibition call is on record?
Answer: inactive

Question: For `O=c1c2ccccc2oc2ccccc12`, which growth inhibition call is on record?
Answer: inactive

Question: For `C[C@H](CO)N1C[C@H](C)[C@@H](CN(C)Cc2ccccc2C(F)(F)F)OCc2ccccc2-c2ccccc2C1=O`, which growth inhibition call is on record?
Answer: active

Question: For `O=C(NO)c1cn(-c2ccc(C[C@H]3C(=O)O[C@@H](Cc4ccccc4)[C@H]4C=C(/C=C/C5CC5)CN43)cc2)nn1`, which growth inhibition call is on record?
Answer: inactive

Question: How did the growth inhibition call turn out when `O=S(=O)(O)c1cc(O)ccc1O` was run?
Answer: inactive

Question: With `Nc1nc(/C(=C/CC(=O)O)C(=O)N[C@@H]2C(=O)N3C(C(=O)O)=CCS[C@H]23)cs1` as the molecule, how does the growth inhibition call read?
Answer: inactive

Question: For `COc1ccc(NC(=O)N(C)C[C@@H]2OCCCC[C@@H](C)Oc3ccc(NS(=O)(=O)c4ccccc4)cc3C(=O)N([C@@H](C)CO)C[C@@H]2C)cc1`, which growth inhibition call is on record?
Answer: inactive

Question: `CN(C)CC(=O)N[C@H]1C=C[C@H](CC(=O)O)O[C@H]1CO` was tested. Which growth inhibition call did it give?
Answer: inactive

Question: For `NCC1OC(OC2C(CO)OC(OC3C(O)C(N)CC(N)C3OC3OC(CN)C(O)C(O)C3N)C2O)C(N)C(O)C1O.O=S(=O)(O)O.O=S(=O)(O)O.O=S(=O)(O)O` (stereo not drawn), which growth inhibition call is on record?
Answer: inactive

Question: With `C[C@@H]1CCCCO[C@@H](CN(C)S(=O)(=O)c2ccc(Cl)cc2)[C@@H](C)CN([C@H](C)CO)C(=O)c2cc(NC(=O)Nc3ccc(C(F)(F)F)cc3)ccc2O1` as the molecule, how does the growth inhibition call read?
Answer: inactive

Question: With `CO[C@H]1O[C@H](CO)[C@@H](OC(=O)Nc2ccc(Br)cc2)[C@@H]2OC(=O)[C@H](Cc3cccc(Br)c3)C/C=C/C[C@@H](Cc3cccc(Br)c3)C(=O)O[C@@H]12` as the molecule, how does the growth inhibition call read?
Answer: inactive

Question: `O=C(C[C@@H]1CC[C@@H]2[C@H](COC[C@@H](O)CN2C(=O)Nc2ccc(Cl)c(Cl)c2)O1)NCc1ccncc1` was tested. Which growth inhibition call did it give?
Answer: active

Question: With `C[C@@H]1CN([C@@H](C)CO)C(=O)c2cc(NS(=O)(=O)c3ccccc3)ccc2O[C@@H](C)CCCCO[C@H]1CN(C)S(=O)(=O)c1cn(C)cn1` as the molecule, how does the growth inhibition call read?
Answer: inactive

Question: `CN1C(=O)c2cc(NC(=O)c3cccs3)ccc2OC[C@@H]2O[C@@H](CC(=O)NCCN3CCCCC3)CC[C@@H]21` was tested. Which growth inhibition call did it give?
Answer: inactive

Question: How did the growth inhibition call turn out when `COc1ccc(NC(=O)N(C)C[C@@H]2Oc3ccc(NC(=O)CCN4CCOCC4)cc3C(=O)N([C@H](C)CO)C[C@H]2C)cc1` was run?
Answer: inactive

Question: For `COc1cccc2c1C(=O)c1c(O)c3c(c(O)c1C2=O)C[C@@](O)(C(=O)CO)C[C@@H]3O[C@H]1C[C@H](N)[C@H](O)[C@H](C)O1`, which growth inhibition call is on record?
Answer: active

Question: How did the growth inhibition call turn out when `CCO[C@@H]1OC(C(=O)N2CCOCC2)=C[C@H](C2CC2)[C@H]1CCCOC(=O)NCCCCCC(=O)NO` was run?
Answer: inactive

Question: Which growth inhibition call does the source give for `COc1ccc(S(=O)(=O)N(C)C[C@@H]2Oc3c(NC(=O)C4CCOCC4)cccc3C(=O)N([C@H](C)CO)C[C@H]2C)cc1` here?
Answer: inactive

Question: For `C[C@@H]1CN([C@@H](C)CO)C(=O)c2cc(NC(=O)CCC(F)(F)F)ccc2O[C@H]1CN(C)C(=O)Nc1ccc(C(F)(F)F)cc1`, which growth inhibition call is on record?
Answer: inactive

Question: Which growth inhibition call does the source give for `C[C@@H]1CN([C@@H](C)CO)C(=O)c2cc(NC(=O)C3CCCCC3)ccc2O[C@@H](C)CCCCO[C@H]1CN(C)S(=O)(=O)c1ccc(Cl)cc1` here?
Answer: inactive

Question: How did the growth inhibition call turn out when `C[C@@H]1CN([C@@H](C)CO)C(=O)Cc2cc(NC(=O)CCN3CCOCC3)ccc2O[C@@H]1CN(C)S(=O)(=O)c1ccc(Cl)cc1` was run?
Answer: inactive

Question: With `O=C(C[C@H]1CC[C@@H]2[C@H](COC[C@@H](O)CN2Cc2cc(F)ccc2F)O1)N[C@@H]1CCN(Cc2ccccc2)C1` as the molecule, how does the growth inhibition call read?
Answer: inactive

Question: For `COc1c(N2CC3CCCNC3C2)c(F)cc2c(=O)c(C(=O)O)cn(C3CC3)c12.Cl` (stereo not drawn), which growth inhibition call is on record?
Answer: active

Question: With `C[C@@H]1CN([C@H](C)CO)C(=O)c2cc(NC(=O)Nc3ccc(F)cc3)ccc2O[C@@H](C)CCCCO[C@H]1CN(C)Cc1ccccc1` as the molecule, how does the growth inhibition call read?
Answer: inactive

Question: Which growth inhibition call does the source give for `O=C(Nc1ccc(C(F)(F)F)cc1)Nc1cccc(Cl)c1` here?
Answer: inactive

Question: With `CN(C)CCN1C[C@@H]2CN(C(=O)c3cnc[nH]3)C[C@H]2C1=O` as the molecule, how does the growth inhibition call read?
Answer: inactive

Question: For `COc1ccccc1CNC(=O)C[C@H]1CC[C@@H]2[C@H](COC[C@@H](O)CN2C(=O)Nc2ccc(Cl)cc2)O1`, which growth inhibition call is on record?
Answer: active

Question: `CCn1cc(C(=O)O)c(=O)c2cc(F)c(N3CCNCC3)nc21` was tested. Which growth inhibition call did it give?
Answer: inactive

Question: How did the growth inhibition call turn out when `Cn1cnc(CCNC(=O)C[C@@H]2CC[C@H]3[C@@H](COC[C@@H](O)CN3C(=O)Nc3ccc(C(F)(F)F)cc3)O2)c1` was run?
Answer: active

Question: How did the growth inhibition call turn out when `Cc1ccc(S(=O)(=O)Nc2ccc3c(c2)CC(=O)N([C@@H](C)CO)C[C@@H](C)[C@@H](CN(C)C(=O)Nc2ccc(C(F)(F)F)cc2)O3)cc1` was run?
Answer: inactive

Question: Which growth inhibition call does the source give for `C[C@H]1CN([C@@H](C)CO)C(=O)Cc2cc(NS(C)(=O)=O)ccc2O[C@H]1CN(C)S(=O)(=O)c1ccccc1` here?
Answer: inactive

Question: For `C[C@@H]1CCCCO[C@H](CN(C)S(=O)(=O)c2ccc(Cl)cc2)[C@@H](C)CN([C@H](C)CO)C(=O)c2cc(NS(=O)(=O)c3ccc(F)cc3)ccc2O1`, which growth inhibition call is on record?
Answer: inactive

Question: How did the growth inhibition call turn out when `C[C@H](CO)N1C[C@H](C)[C@H](CN(C)C(=O)Nc2ccc(C(F)(F)F)cc2)Oc2c(NC(=O)Nc3ccc(F)cc3)cccc2C1=O` was run?
Answer: inactive

Question: With `COc1cc([C@@H]2c3cc4c(cc3[C@@H](O[C@@H]3O[C@@H]5CO[C@@H](C)O[C@H]5[C@H](O)[C@H]3O)[C@@H]3COC(=O)[C@@H]23)OCO4)cc(OC)c1O` as the molecule, how does the growth inhibition call read?
Answer: inactive

Question: Which growth inhibition call does the source give for `C[C@H](CO)N1C[C@H](C)[C@@H](CN(C)C(=O)CCN2CCCCC2)Oc2ncc(C#CCN(C)C)cc2C1=O` here?
Answer: inactive

Question: How did the growth inhibition call turn out when `C[C@@H]1CN([C@H](C)CO)C(=O)c2cccc(NC(=O)NC3CCCCC3)c2O[C@H]1CN(C)C(=O)Nc1cccc2ccccc12` was run?
Answer: inactive

Question: `O=C(CCCCCNC(=O)OCc1ccc(CO[C@H]2C[C@@H](C3CCCCC3)C=C(C(=O)N3CCN(Cc4ccc5c(c4)OCO5)CC3)O2)cc1)NO` was tested. Which growth inhibition call did it give?
Answer: inactive

Question: Which growth inhibition call does the source give for `C[C@@H]1CN([C@@H](C)CO)C(=O)CCCn2nncc2CO[C@@H]1CN(C)C(=O)Nc1ccc(C(F)(F)F)cc1` here?
Answer: inactive

Question: Which growth inhibition call does the source give for `C[C@H](CO)N1C[C@H](C)[C@@H](CN(C)Cc2ccncc2)OCCCC[C@H](C)Oc2ccc(NC(=O)Nc3ccc4c(c3)OCO4)cc2C1=O` here?
Answer: inactive

Question: Which growth inhibition call does the source give for `O=C(N[C@@H](c1ccc2c(c1)OCO2)c1ccccn1)C1CCN(CCOc2ccc(Cl)cc2Cl)CC1` here?
Answer: inactive

Question: With `C[C@@H]1CCCCO[C@@H](CN(C)C(=O)Nc2cccc3ccccc23)[C@H](C)CN([C@H](C)CO)C(=O)c2cc(NS(=O)(=O)c3ccccc3)ccc2O1` as the molecule, how does the growth inhibition call read?
Answer: inactive

Question: `O=C(O)c1ccccc1-c1c2cc(I)c(=O)c(I)c-2oc2c(I)c(O)c(I)cc12` was tested. Which growth inhibition call did it give?
Answer: active

Question: `Cc1cc(C(=O)Nc2cccc3c2O[C@@H](CN(C)C(=O)Nc2c(C)noc2C)[C@H](C)CN([C@H](C)CO)C3=O)n(C)n1` was tested. Which growth inhibition call did it give?
Answer: inactive

Question: How did the growth inhibition call turn out when `CN[C@H]1CC[C@@H](c2ccc(Cl)c(Cl)c2)c2ccccc21` was run?
Answer: inactive

Question: How did the growth inhibition call turn out when `CCCCCCc1nc(-c2cc(C)c(OC)c(C)c2)cc2c1[Si](C(C)C)(C(C)C)O[C@H]2c1ccccc1` was run?
Answer: inactive

Question: Which growth inhibition call does the source give for `CO[C@H]1/C=C\O[C@@]2(C)Oc3c(C)c(O)c4c(c3C2=O)[C@]2(C=C(NC(=O)/C(C)=C\C=C/[C@@H](C)[C@@H](O)[C@@H](C)[C@@H](O)[C@@H](C)[C@@H](OC(C)=O)[C@@H]1C)C4=O)OCC(=O)O2` here?
Answer: active

Question: Which growth inhibition call does the source give for `CC(C)c1cc(=O)n2nc(N)nc2[nH]1` here?
Answer: inactive

Question: For `COc1ccc2c(c(Br)c(C(=O)O)n2CCCOc2cccc3ccccc23)c1-c1ccccc1C`, which growth inhibition call is on record?
Answer: active

Question: For `O=C(C[C@@H]1CC[C@@H]2[C@H](COC[C@@H](O)CN2S(=O)(=O)c2ccc(Cl)cc2)O1)NCC1CCCCC1`, which growth inhibition call is on record?
Answer: inactive

Question: For `Cc1cnccc1CN1C[C@H](C(=O)O)CC1=O`, which growth inhibition call is on record?
Answer: inactive

Question: How did the growth inhibition call turn out when `Cc1ccc(S(=O)(=O)N(C)C[C@@H]2OCCCC[C@@H](C)Oc3ccc(NC(=O)Nc4ccc(F)cc4)cc3C(=O)N([C@H](C)CO)C[C@H]2C)cc1` was run?
Answer: inactive

Question: How did the growth inhibition call turn out when `O=C(C[C@@H]1CC[C@@H]2[C@H](COC[C@H](O)CN2C(=O)Nc2ccc(Cl)c(Cl)c2)O1)NCc1ccc(Cl)c(Cl)c1` was run?
Answer: inactive

Question: `C[C@@H]1CN([C@@H](C)CO)C(=O)CCCn2cc(nn2)CO[C@H]1CN(C)C(=O)C1CC1` was tested. Which growth inhibition call did it give?
Answer: inactive

Question: With `Cc1ccc(S(=O)(=O)N(C)C[C@H]2Oc3ccc(NC(=O)Nc4cccc5ccccc45)cc3C(=O)N([C@@H](C)CO)C[C@H]2C)cc1` as the molecule, how does the growth inhibition call read?
Answer: inactive

Question: For `Oc1c(Cl)cc(Cl)cc1Sc1cc(Cl)cc(Cl)c1O`, which growth inhibition call is on record?
Answer: inactive

Question: `CO[C@@H](CN(C)C(=O)C1CCOCC1)[C@@H](C)CN(C(=O)Nc1ccc(C(F)(F)F)cc1)[C@@H](C)CO` was tested. Which growth inhibition call did it give?
Answer: inactive

Question: Which growth inhibition call does the source give for `O=C(C[C@H]1CC[C@H]2[C@@H](COC[C@H](O)CN2C(=O)Nc2ccc(Cl)c(Cl)c2)O1)NCc1ccc(Cl)c(Cl)c1` here?
Answer: inactive

Question: For `C[C@@H]1CN([C@H](C)CO)C(=O)c2cccc(NS(C)(=O)=O)c2O[C@H]1CN(C)C(=O)Nc1ccc(C(F)(F)F)cc1`, which growth inhibition call is on record?
Answer: inactive
